Data reported in the supplement of paper PMC10849652.
About 8,800 targets were measured; listed, in parts, are those with a hit and a random draw of the rest. About 0.5% of all pairs of compound and target were hits.

Experiments:
Test in all cases: log2 fold change, soluble protein after heating vs DMSO (PISA); higher = thermal stabilisation; K562 lysate, 10 uM; active = over 0.2 and 3.5 SD of the protein, either way, in both replicates (recomputed)
ibrutinib = compound: C=CC(=O)N1CCC[C@@H](n2nc(-c3ccc(Oc4ccccc4)cc3)c3c(N)ncnc32)C1 [ibrutinib]
Method in brief: (§1)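 Values give the log-two fold change in thermal stability against solvent controls, from duplicates. Crude K562 extract at 1 mg/mL protein, made by dounce homogenisation in PBS pH 7.4 with 1 mM MgCl2, was treated with 10 μM compound for 30 min. After 3 min heating across 48°C-58°C, aliquots were pooled, adjusted to 0.5% NP-40 at 4°C and centrifuged at 21,000xg for 90 min. The supernatant was measured by TMTpro 16plex LC-MS/MS with channel sums equalised.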

[1] = compound: CC(=O)c1cnc2ccc(-c3cc(Cl)c(O)c(Cl)c3)nc2c1N[C@H]1CC[C@H](CN(C)C)CC1
Method in brief: as §1

ralimetinib = compound: CC(C)(C)Cn1c(N)nc2ccc(-c3[nH]c(C(C)(C)C)nc3-c3ccc(F)cc3)nc21 [ralimetinib]
Method in brief: as §1

[2] = compound: CC(C)(O)CC(=O)NCCn1ccc2ncnc(Nc3ccc(Oc4cccc(C(F)(F)F)c4)c(Cl)c3)c21
Method in brief: as §1

[3] = compound: CC(C)C1=C2N=C(C=C(N2N=C1)NCC3=CC=CC=C3)NCCCCCCN
Method in brief: as §1

[4] = compound: CC1=C(C(CC(=O)N1)C2=CC=C(C=C2)C(F)(F)F)C(=O)NC3=C(C=C4C(=C3)C=NN4)F
Method in brief: as §1

[5] = compound: CC1=C(C2=C(C=C1)C(=O)C3=CC=CC=C3N2CCCN)C
Method in brief: as §1

[6] = compound: CC1=C(C=C(C=C1)NC(=O)C2=CC(=CC=C2)C(C)(C)C#N)NC3=CC4=C(C=C3)N=CN(C4=O)C
Method in brief: as §1

[7] = compound: CC1=C(C=C(C=C1)NC(=O)C2=CC(=CC=C2)N(C)C)NC(=O)C3=CC=C(C=C3)O
Method in brief: as §1

[8] = compound: CC1=CC=C(C=C1)SC2=C3C=C(SC3=CN=C2)C(=O)N
Method in brief: as §1

vemurafenib = compound: CCCS(=O)(=O)Nc1ccc(F)c(C(=O)c2c[nH]c3ncc(-c4ccc(Cl)cc4)cc23)c1F [vemurafenib]
Method in brief: as §1

[9] = compound: CCCS(=O)(=O)Nc1ccc(F)c(C(=O)c2c[nH]c3ncc(Cl)cc23)c1F
Method in brief: as §1

barasertib = compound: CCN(CCCOc1ccc2c(Nc3cc(CC(=O)Nc4cccc(F)c4)[nH]n3)ncnc2c1)CCOP(=O)(O)O [barasertib]
Method in brief: as §1

[10] = compound: CC[C@@H]1C(=O)N(C)c2cnc(Nc3ccc(C(=O)NC4CCN(C)CC4)cc3OC)nc2N1C1CCCC1
Method in brief: as §1

volasertib = compound: CC[C@@H]1C(=O)N(C)c2cnc(Nc3ccc(C(=O)N[C@H]4CC[C@H](N5CCN(CC6CC6)CC5)CC4)cc3OC)nc2N1C(C)C [volasertib]
Method in brief: as §1

[11] = compound: CCn1c(C(=O)N(C2CC2)C2CC2)cc2c3c(ncn3C)c(Nc3cc(C)n(C)n3)nc21
Method in brief: as §1

[12] = compound: CCn1cc(-c2ccnc3[nH]c(-c4cccc(CN(C)C)c4)cc23)c(-c2ccc(NC(=O)N(C)C)cc2)n1
Method in brief: as §1

[13] = compound: CN1CCC(CNc2ccc3ncc(-c4cccc(OC(F)(F)F)c4)n3n2)CC1
Method in brief: as §1

saracatinib = compound: CN1CCN(CCOc2cc(OC3CCOCC3)c3c(Nc4c(Cl)ccc5c4OCO5)ncnc3c2)CC1 [saracatinib]
Method in brief: as §1

sotrastaurin = compound: CN1CCN(c2nc(C3=C(c4c[nH]c5ccccc45)C(=O)NC3=O)c3ccccc3n2)CC1 [sotrastaurin]
Method in brief: as §1

Measured: log2 fold change

COMT (UniProt P21964)
Sequence of UniProt P21964 (P21964 whole entry, looked up): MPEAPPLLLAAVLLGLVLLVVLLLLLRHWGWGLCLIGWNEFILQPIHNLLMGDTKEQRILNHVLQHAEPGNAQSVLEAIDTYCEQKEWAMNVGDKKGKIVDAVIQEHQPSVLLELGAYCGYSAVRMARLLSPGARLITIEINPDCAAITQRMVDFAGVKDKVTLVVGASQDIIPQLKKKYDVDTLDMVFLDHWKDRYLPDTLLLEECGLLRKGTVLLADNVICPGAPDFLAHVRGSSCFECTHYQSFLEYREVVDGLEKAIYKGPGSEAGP
inactive: ibrutinib 0.01 | [1] 0.019 | ralimetinib 0.01 | [2] 0.016 | [3] 0.009 | [4] -0.045 | [5] 0.002 | [6] 0.031 | [7] 0.019 | [8] 0.01 | vemurafenib -0.052 | [9] 0.012 | barasertib 0.024 | [10] -0.101 | volasertib -0.056 | [11] 0.039 | [12] 0.026 | [13] 0.005 | saracatinib 0.008 | sotrastaurin 0.036

DLG3 isoform 2 (UniProt Q92796)
inactive: ibrutinib 0.034 | [1] 0.009 | ralimetinib 0.124 | [2] 0.042 | [3] -0.005 | [4] 0.055 | [5] -0.009 | [6] -0.023 | [7] -0.033 | [8] 0.024 | vemurafenib 0.109 | [9] 0.005 | barasertib 0.047 | [10] -0.128 | volasertib -0.006 | [11] -0.057 | [12] -0.14 | [13] 0.038 | saracatinib 0.004 | sotrastaurin 0.043

DDX20 (UniProt Q9UHI6)
Sequence of UniProt Q9UHI6 (Q9UHI6 whole entry, looked up): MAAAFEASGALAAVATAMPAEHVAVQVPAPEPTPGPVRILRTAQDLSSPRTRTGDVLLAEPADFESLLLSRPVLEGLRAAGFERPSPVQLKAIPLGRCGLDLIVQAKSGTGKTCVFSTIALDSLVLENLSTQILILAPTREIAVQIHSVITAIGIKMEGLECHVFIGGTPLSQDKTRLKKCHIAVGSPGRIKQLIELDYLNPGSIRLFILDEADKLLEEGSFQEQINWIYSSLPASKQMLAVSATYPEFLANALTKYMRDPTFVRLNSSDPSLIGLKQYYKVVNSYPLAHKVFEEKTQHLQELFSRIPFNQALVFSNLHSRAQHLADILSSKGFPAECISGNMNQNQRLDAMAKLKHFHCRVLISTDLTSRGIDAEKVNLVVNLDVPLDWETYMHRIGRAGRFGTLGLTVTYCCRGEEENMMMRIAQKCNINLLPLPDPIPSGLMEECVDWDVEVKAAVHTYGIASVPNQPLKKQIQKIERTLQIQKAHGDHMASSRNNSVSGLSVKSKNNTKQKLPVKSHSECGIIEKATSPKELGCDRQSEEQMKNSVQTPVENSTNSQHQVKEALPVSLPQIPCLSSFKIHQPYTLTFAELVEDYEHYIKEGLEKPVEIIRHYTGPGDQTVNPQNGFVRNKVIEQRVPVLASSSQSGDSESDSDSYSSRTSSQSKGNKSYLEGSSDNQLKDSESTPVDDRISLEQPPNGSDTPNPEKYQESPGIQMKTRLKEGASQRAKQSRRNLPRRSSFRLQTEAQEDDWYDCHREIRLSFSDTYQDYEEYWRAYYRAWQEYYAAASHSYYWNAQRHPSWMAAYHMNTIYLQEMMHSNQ
inactive: ibrutinib -0.01 | [1] 0.017 | ralimetinib 0.029 | [2] -0.029 | [3] -0.03 | [4] -0.011 | [5] 0.004 | [6] -0.006 | [7] 0.044 | [8] 0.01 | vemurafenib -0.058 | [9] 0.018 | barasertib 0.011 | [10] -0.087 | volasertib -0.061 | [11] 0.036 | [12] -0.037 | [13] -0.094 | saracatinib 0.036 | sotrastaurin 0.004

CPT1A (UniProt P50416)
Sequence of UniProt P50416 (P50416 whole entry, looked up): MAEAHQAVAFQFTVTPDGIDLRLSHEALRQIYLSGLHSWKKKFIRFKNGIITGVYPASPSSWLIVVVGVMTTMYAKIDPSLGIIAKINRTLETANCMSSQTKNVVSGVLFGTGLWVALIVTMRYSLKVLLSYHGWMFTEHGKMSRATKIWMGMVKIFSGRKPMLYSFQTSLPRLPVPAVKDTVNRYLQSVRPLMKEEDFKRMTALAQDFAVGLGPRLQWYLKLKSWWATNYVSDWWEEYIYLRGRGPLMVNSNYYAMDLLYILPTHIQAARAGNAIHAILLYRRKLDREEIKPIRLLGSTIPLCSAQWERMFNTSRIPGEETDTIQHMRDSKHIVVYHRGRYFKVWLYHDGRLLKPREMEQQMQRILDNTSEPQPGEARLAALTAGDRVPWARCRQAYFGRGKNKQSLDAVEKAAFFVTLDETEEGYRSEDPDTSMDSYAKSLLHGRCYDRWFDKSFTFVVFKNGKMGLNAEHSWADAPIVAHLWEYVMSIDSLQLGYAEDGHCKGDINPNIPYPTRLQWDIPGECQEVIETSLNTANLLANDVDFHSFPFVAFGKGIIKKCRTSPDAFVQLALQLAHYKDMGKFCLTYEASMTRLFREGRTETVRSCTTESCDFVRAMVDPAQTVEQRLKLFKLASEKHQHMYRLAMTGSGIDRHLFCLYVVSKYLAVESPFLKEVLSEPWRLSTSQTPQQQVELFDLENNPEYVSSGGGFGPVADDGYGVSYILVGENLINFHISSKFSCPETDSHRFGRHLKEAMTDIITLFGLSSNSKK
inactive: ibrutinib 0.042 | [1] -0.021 | ralimetinib -0.016 | [2] 0.008 | [3] -0.026 | [4] -0.009 | [5] -0.041 | [6] -0.05 | [7] -0.008 | [8] 0.017 | vemurafenib 0.024 | [9] 0.035 | barasertib 0.048 | [10] 0.038 | volasertib 0.032 | [11] -0.018 | [12] 0 | [13] -0.137 | saracatinib -0.004 | sotrastaurin -0.014

DMXL1 (UniProt Q9Y485)
inactive: ibrutinib -0.02 | [1] -0.025 | ralimetinib 0.021 | [2] -0.012 | [3] 0.016 | [4] -0.001 | [5] -0.024 | [6] 0 | [7] 0.064 | [8] -0.026 | vemurafenib 0.024 | [9] 0.028 | barasertib -0.005 | [10] 0.015 | volasertib -0.06 | [11] 0.026 | [12] -0.017 | [13] -0.004 | saracatinib 0.002 | sotrastaurin 0.023

CNST (UniProt Q6PJW8)
Sequence of UniProt Q6PJW8 (Q6PJW8 whole entry, looked up): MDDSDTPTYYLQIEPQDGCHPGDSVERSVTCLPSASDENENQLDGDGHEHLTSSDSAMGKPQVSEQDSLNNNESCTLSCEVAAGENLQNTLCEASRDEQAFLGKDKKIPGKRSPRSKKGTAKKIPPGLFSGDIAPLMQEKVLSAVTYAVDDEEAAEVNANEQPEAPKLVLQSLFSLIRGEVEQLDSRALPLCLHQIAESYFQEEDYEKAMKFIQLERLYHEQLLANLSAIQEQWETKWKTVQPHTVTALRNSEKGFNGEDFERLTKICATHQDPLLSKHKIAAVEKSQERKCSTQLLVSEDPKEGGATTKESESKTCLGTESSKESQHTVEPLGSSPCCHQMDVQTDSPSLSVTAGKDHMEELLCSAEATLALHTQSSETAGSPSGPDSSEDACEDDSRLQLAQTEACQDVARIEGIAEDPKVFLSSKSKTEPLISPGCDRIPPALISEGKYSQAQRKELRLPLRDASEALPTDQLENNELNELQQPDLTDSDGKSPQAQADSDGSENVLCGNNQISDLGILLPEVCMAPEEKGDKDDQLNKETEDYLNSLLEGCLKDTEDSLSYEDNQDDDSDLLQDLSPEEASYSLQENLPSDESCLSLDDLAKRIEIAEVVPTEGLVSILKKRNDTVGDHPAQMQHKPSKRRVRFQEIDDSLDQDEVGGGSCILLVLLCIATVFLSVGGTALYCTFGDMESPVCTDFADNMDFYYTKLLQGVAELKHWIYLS
inactive: ibrutinib 0 | [1] 0.006 | ralimetinib 0.031 | [2] 0.022 | [3] 0.012 | [4] 0.176 | [5] -0.01 | [6] -0.035 | [7] 0.006 | [8] -0.002 | vemurafenib 0.002 | [9] -0.026 | barasertib -0.07 | [10] 0.079 | volasertib -0.008 | [11] 0.02 | [12] -0.066 | [13] 0.019 | saracatinib 0.033 | sotrastaurin 0.039

DFFB (UniProt O76075)
Sequence of UniProt O76075 (O76075 whole entry, looked up): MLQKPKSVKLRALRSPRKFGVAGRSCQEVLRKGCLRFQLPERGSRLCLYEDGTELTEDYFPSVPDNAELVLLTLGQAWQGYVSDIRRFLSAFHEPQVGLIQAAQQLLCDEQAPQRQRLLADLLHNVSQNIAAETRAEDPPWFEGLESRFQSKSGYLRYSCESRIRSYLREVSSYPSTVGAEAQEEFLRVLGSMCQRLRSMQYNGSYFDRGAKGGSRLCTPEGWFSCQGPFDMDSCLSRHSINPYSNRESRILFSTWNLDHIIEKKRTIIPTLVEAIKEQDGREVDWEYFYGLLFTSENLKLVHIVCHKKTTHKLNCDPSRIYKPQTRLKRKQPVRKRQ
inactive: ibrutinib 0.076 | [1] -0.01 | ralimetinib 0.054 | [2] -0.068 | [3] -0.027 | [4] 0.044 | [5] 0.08 | [6] 0.033 | [7] -0.07 | [8] -0.039 | vemurafenib 0.022 | [9] 0.044 | barasertib -0.064 | [10] 0.037 | volasertib -0.012 | [11] 0.1 | [12] -0.024 | [13] 0.061 | saracatinib 0.042 | sotrastaurin 0.06

CSNK1E (UniProt P49674)
inactive: ibrutinib 0.029 | [1] 0.287 | ralimetinib 0.208 | [2] -0.026 | [3] -0.04 | [4] -0.012 | [5] -0.064 | [6] -0.049 | [7] -0.028 | [8] -0.039 | vemurafenib -0.013 | [9] -0.038 | barasertib 0.029 | [10] 0.135 | volasertib -0.01 | [11] 0.11 | [12] -0.013 | [13] 0.237 | saracatinib 0.069 | sotrastaurin 0.061

DNAAF5 (UniProt Q86Y56)
inactive: ibrutinib -0.043 | [1] 0.032 | ralimetinib 0.074 | [2] -0.049 | [3] -0.043 | [4] -0.002 | [5] -0.005 | [6] -0.035 | [7] 0.047 | [8] 0.061 | vemurafenib -0.006 | [9] -0.007 | barasertib 0.03 | [10] -0.062 | volasertib -0.06 | [11] 0.047 | [12] -0.035 | [13] -0.049 | saracatinib 0.04 | sotrastaurin 0.044

DPH5 isoform 5 (UniProt Q9H2P9)
Sequence of UniProt Q9H2P9 (Q9H2P9 whole entry, looked up): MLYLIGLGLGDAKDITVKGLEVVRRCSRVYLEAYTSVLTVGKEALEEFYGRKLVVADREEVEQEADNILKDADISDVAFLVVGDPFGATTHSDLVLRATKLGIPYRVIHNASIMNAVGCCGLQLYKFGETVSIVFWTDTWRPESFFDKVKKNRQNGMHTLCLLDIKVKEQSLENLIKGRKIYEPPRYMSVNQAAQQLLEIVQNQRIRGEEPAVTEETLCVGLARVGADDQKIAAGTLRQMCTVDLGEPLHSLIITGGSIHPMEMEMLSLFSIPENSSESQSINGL
inactive: ibrutinib 0.043 | [1] -0.027 | ralimetinib -0.031 | [2] 0 | [3] 0.298 | [4] -0.034 | [5] -0.111 | [6] -0.007 | [7] -0.037 | [8] 0.04 | vemurafenib 0.144 | [9] 0.016 | barasertib -0.05 | [10] 0.16 | volasertib 0.273 | [11] -0.011 | [12] 0.182 | [13] 0.033 | saracatinib -0.029 | sotrastaurin 0.049

CHMP4A isoform 2 (UniProt Q9BY43)
active: [12] -0.278
inactive: ibrutinib -0.002 | [1] 0.011 | ralimetinib 0.03 | [2] -0.041 | [3] 0.036 | [4] 0.011 | [5] -0.02 | [6] 0.036 | [7] -0.03 | [8] -0.007 | vemurafenib 0 | [9] -0.002 | barasertib -0.053 | [10] 0.064 | volasertib 0.039 | [11] -0.002 | [13] 0.222 | saracatinib 0.048 | sotrastaurin 0.024

DES (UniProt P17661)
Sequence of UniProt P17661 (P17661 whole entry, looked up): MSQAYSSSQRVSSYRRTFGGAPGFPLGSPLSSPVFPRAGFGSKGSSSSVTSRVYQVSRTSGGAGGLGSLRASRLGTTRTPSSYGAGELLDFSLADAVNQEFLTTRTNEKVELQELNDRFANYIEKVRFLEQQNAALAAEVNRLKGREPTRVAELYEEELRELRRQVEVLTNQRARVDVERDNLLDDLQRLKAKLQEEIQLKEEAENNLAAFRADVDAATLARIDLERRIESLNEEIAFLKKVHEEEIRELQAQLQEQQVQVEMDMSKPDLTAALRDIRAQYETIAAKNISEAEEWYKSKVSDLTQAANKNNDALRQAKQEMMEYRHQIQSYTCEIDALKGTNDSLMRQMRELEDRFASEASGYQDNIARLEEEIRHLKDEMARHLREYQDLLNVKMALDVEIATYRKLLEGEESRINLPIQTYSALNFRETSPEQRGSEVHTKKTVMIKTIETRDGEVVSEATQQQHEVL
active: [12] -0.434
inactive: ibrutinib 0.044 | [1] 0 | ralimetinib 0.025 | [2] -0.16 | [3] -0.01 | [4] -0.026 | [5] -0.045 | [6] 0.057 | [7] -0.017 | [8] -0.057 | vemurafenib 0.084 | [9] 0.008 | barasertib -0.001 | [10] 0.045 | volasertib 0.058 | [11] -0.026 | [13] 0.149 | saracatinib 0.106 | sotrastaurin -0.012

CKAP2 (UniProt Q8WWK9)
Sequence of UniProt Q8WWK9 (Q8WWK9 whole entry, looked up): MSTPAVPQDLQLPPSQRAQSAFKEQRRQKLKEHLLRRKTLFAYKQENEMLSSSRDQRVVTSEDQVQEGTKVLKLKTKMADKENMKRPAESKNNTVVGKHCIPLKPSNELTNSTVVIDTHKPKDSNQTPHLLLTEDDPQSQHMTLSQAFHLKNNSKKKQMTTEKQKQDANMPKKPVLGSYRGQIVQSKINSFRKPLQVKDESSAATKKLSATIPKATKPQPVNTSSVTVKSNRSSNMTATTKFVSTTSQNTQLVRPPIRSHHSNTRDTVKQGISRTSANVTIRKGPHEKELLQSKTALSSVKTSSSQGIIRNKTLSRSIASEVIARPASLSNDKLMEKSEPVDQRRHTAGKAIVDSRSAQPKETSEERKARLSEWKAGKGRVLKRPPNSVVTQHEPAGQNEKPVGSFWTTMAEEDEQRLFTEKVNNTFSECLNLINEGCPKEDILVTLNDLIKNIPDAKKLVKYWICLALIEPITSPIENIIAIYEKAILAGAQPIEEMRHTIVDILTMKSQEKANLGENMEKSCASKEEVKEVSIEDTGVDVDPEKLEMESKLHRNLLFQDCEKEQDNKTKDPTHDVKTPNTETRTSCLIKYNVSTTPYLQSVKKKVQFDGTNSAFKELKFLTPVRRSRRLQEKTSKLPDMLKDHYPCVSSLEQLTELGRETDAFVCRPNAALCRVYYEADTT
inactive: ibrutinib -0.065 | [1] -0.057 | ralimetinib -0.017 | [2] 0.016 | [3] -0.053 | [4] -0.012 | [5] -0.004 | [6] 0.003 | [7] -0.027 | [8] 0.03 | vemurafenib -0.095 | [9] 0.01 | barasertib -0.014 | [10] 0.073 | volasertib 0.009 | [11] -0.024 | [12] 0.062 | [13] -0.094 | saracatinib 0.019 | sotrastaurin 0.019

COASY isoform 2 (UniProt Q13057)
Sequence of UniProt Q13057 (Q13057 whole entry, looked up): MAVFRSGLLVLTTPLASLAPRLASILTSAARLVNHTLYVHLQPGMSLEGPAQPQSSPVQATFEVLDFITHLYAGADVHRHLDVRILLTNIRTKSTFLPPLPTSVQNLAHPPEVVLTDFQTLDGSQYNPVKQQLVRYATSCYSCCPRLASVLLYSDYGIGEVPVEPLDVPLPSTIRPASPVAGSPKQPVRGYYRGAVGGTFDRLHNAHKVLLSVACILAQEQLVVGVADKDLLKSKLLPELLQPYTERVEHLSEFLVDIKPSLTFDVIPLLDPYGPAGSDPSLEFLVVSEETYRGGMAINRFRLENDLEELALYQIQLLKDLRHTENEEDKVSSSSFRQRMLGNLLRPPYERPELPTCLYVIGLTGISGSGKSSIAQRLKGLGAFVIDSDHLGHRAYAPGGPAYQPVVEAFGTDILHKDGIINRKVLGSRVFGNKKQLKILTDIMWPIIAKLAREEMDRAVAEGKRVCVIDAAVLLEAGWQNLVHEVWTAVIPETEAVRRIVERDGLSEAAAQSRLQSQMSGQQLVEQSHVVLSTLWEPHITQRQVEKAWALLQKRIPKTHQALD
inactive: ibrutinib 0.024 | [1] -0.015 | ralimetinib 0.103 | [2] 0.002 | [3] -0.003 | [4] 0.013 | [5] -0.001 | [6] -0.013 | [7] 0.037 | [8] 0.014 | vemurafenib 0.076 | [9] 0.017 | barasertib 0.011 | [10] -0.075 | volasertib -0.098 | [11] 0.034 | [12] -0.063 | [13] 0.038 | saracatinib 0.021 | sotrastaurin 0.079

CSNK2B (UniProt P67870)
active: [1] 0.408
inactive: ibrutinib -0.004 | ralimetinib 0.003 | [2] -0.013 | [3] 0 | [4] -0.054 | [5] 0.114 | [6] -0.004 | [7] -0.015 | [8] -0.016 | vemurafenib -0.042 | [9] 0.03 | barasertib -0.032 | [10] -0.007 | volasertib -0.038 | [11] 0.015 | [12] 0.01 | [13] 0.124 | saracatinib -0.066 | sotrastaurin -0.029

CSK (UniProt P41240)
active: ibrutinib 0.891 | [6] 0.626
inactive: [1] 0.242 | ralimetinib 0 | [2] 0.181 | [3] 0 | [4] -0.086 | [5] -0.04 | [7] -0.015 | [8] -0.054 | vemurafenib 0.43 | [9] 0.304 | barasertib 0.187 | [10] -0.046 | volasertib -0.09 | [11] -0.068 | [12] 0.015 | [13] 0.096 | saracatinib 0.37 | sotrastaurin -0.043
